# Several values for one entry are separate records, joined by “and”; a condition that tells them apart may be missing. Identical values can stand only once. This is part of a sample that, as a whole, favours compounds with a hit. Of some 83,000 tested, about 20% had one in any assay.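 Values shown are percent growth following 48 h exposure of cells in 96-well plates to a single concentration of compound; below 10 was considered active.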 Activity calls are given as the source filed them.
# System: SNB-19 CNS
# Test: NCI-60 one-dose screen, 48 h (100 = growth as untreated, 0 = no growth, -100 = all killed)
# Conditions: 10 µM unless noted
row,SMILES,growth
1,COc1ccc(/C(C)=C(\c2ccc(OCCN3CCCCCC3)cc2)c2ccc(OC(=O)C3CCCCC3)cc2)cc1,3.58% (active)
2,N=c1c2c(-c3ccccc3)c(-c3ccccc3)oc2ncn1NC(=O)c1cccnc1,96.4% (inactive)
3,O=C(Nc1cc(C(F)(F)F)cc(C(F)(F)F)c1)c1cc(Cl)ccc1O,5.13% (active) and 12.9% (inactive)

# System: U251 CNS
# Test: as above
# Conditions: 10 µM unless noted
row,SMILES,growth
1,C[N+]1=C(/C=C\C=C\c2ccccc2)C(C)(C)c2ccccc21,14% (inactive)
2,O=C(/C=C/C12c3ccccc3C(c3ccccc31)C1C(=O)NC(=O)C12)c1ccncc1 (stereo not given),7.81% (active)
3,CN1CCN(Cc2ccc(NC(=O)c3nc4ccc5[nH]ncc5c4c4c3CCCC4)cc2C(F)(F)F)CC1,-91% (active)
4,CC(=O)c1nn(-c2ccccc2)/c(=N/N=Cc2cn(-c3ccccc3)nc2-c2cc3ccccc3oc2=O)s1,91.6% (inactive)
5,CN1CCN(Cc2ccc(NC(=O)c3cccc(C#Cc4c(N)ncc5ccc(F)cc45)c3)cc2C(F)(F)F)CC1,-67.9% (active)
6,CCN(C(=O)N1CCN(c2cc3c(cc2F)c(=O)c(C(=O)O)cn3C2CC2)CC1)c1nc(-c2ccccc2)cs1,20.7% (inactive)
7,COc1ccc(-c2ccccc2)cc1-c1c(Nc2cc(Cl)cc(Cl)c2O)c(=O)c1=O,6.59% (active)
8,COc1cc(CO)cc2cc3ccccc3nc12,99.2% (inactive)
9,N=C(N)c1ccc(-c2ccc(-c3ccc(Cl)c(Cl)c3)s2)cc1,-65.9% (active)
10,Cc1c(C(=O)OCCCCOC(=O)c2c(C)n(C)c3scc[n+]23)[n+]2ccsc2n1C,103% (inactive)
11,COc1ccc(/C(C)=C(\c2ccc(OCCN3CCOCC3)cc2)c2ccc(OC(=O)C3CCCCC3)cc2)cc1,103% (inactive)
12,CCOc1ccccc1NC(=O)c1cc2ccccc2cc1O,24.4% (inactive)
13,O=S(=O)(Nc1ccc(F)cc1)c1ccc(-c2cnc(C3CC3)o2)cc1,21% (inactive)
14,CN(C)c1ccc2nc3ccc(=O)cc-3sc2c1,21.2% (inactive) and 33.3% (inactive)
15,COC(=O)N/N=C/c1c[n+]([O-])c2ccccc2[n+]1[O-],96.6% (inactive)
16,COc1cc(F)c(/C=C/c2cc(/C=C/c3cc(OC)c(OC)cc3F)n(-c3cc(F)cc(F)c3)n2)cc1OC,-1.48% (active)

row,SMILES,growth
1,Clc1ccc(CNc2ccc3nc(CCC4CCCCC4)[nH]c3c2)cc1,43.8% (inactive)
2,FC(F)(F)Sc1ccc(/C=C/c2cc(/C=C/c3ccc(SC(F)(F)F)cc3)n(-c3ccccc3)n2)cc1,90.4% (inactive)
3,CC(=O)N1N=C(c2ccc(Nc3nc(Nc4ccc(F)cc4)nc(Nc4ccc(F)cc4)n3)cc2)CC1c1ccccc1 (stereo not given),85.5% (inactive)
4,COC1/C=C/OC2(C)Oc3c(C)c(O)c4c(O)c(c(C=NOC(c5ccccc5)c5ccccc5)c(O)c4c3C2=O)NC(=O)/C(C)=C/C=C/C(C)C(O)C(C)C(O)C(C)C(OC(C)=O)C1C (stereo not given),10.4% (inactive)
5,Nc1ccccc1SC(CC(=O)c1ccccc1)c1ccc([N+](=O)[O-])cc1 (stereo not given),62.6% (inactive) and 57.4% (inactive)
6,Cc1ccc(/C=C/c2c(C(=O)/C=C/c3ccccc3)c(C)nc3ccccc23)cc1,-5.93% (active)
7,COc1ccc(/C=C(\C#N)c2cc3ccccc3[nH]2)cc1,18.7% (inactive)
8,Cc1ccc(Cl)cc1N1CCN(C(=O)[C@@H]2C[C@@H]2c2ccc(F)cc2)CC1,90% (inactive)
9,COc1ccc(/C=C2/C(=O)N=C3N2NC(c2ccccc2)=CN3c2ccccc2)cc1,99.4% (inactive)
10,COc1ccc2nc3cc(Cl)ccc3c(NCCCNCCC(C)O)c2c1 (stereo not given),-41.4% (active)
11,COc1ccc(-c2nc(Cl)c3c(C)nn(-c4ccc(F)cc4)c3n2)cc1,96.5% (inactive)
12,C=CCOc1ccc(/C=C2\SC(=S)N(CCc3ccc(O)cc3)C2=O)cc1,86% (inactive)
13,O=C1N=c2ccccc2=C1c1sc(=S)n(C2CC(=O)N(c3ccc(Cl)cc3)C2=O)c1O (stereo not given),104% (inactive)
14,COc1c(O)c(O)cc2c3c(oc12)CC(c1ccc2c(c1)OCO2)CC3=O (stereo not given),76.2% (inactive)
15,O=C(c1cccc(Br)c1)N1CCN(c2ccnc3cc(Cl)ccc23)CC1,78.2% (inactive)
16,Cc1ccc(S(=O)(=O)OC[C@@]2(C)CC[C@]3(C)CC[C@]4(C)C(=C3C2)C=C[C@@H]2[C@@]3(C)CCCNC(C)(C)[C@@H]3CC[C@]24C)cc1,-95.9% (active)

# — PubChem BioAssay (NCI)
